Measured values reported in the supplement of paper PMC7380943.
± gives the standard deviation of the averaged measurements.

Tests used:
[1] = system: CLZ3 (HCA2 human fibroblast dual HR-NHEJ reporter); test: NHEJ repair efficiency (GFP+ cells) relative to control (log10 fold); higher = more non-homologous end joining; conditions: 5 µM; doxycycline 0.5 ug/mL
[2] = system: CLZ3 (HCA2 human fibroblast dual HR-NHEJ reporter); test: HR repair efficiency (tdTomato+ cells) relative to control (log10 fold); higher = more homologous recombination; conditions: 5 µM; doxycycline 0.5 ug/mL
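Throughout, for HR repair efficiency (tdTomato+ cells) relative to control: compound given one day before doxycycline, which switches on I-SceI endonuclease expression to create double-strand breaks within the integrated reporter.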
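Throughout, for NHEJ repair efficiency (GFP+ cells) relative to control: compound given one day ahead of doxycycline, which switches on I-SceI endonuclease to cut the chromosomally integrated reporter and create DSBs.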

## COc1cc([C@H]2OC[C@H]3[C@@H]2CO[C@H]3c2ccc(OC)c(OC)c2)ccc1O [Phillygenin]
[1]
  NHEJ repair efficiency (log10): 0.129
[2]
  HR repair efficiency (log10): 0.116

## COc1c2occc2cc2ccc(=O)oc12 [Xanthotoxin]
[1]
  NHEJ repair efficiency (log10): -0.261
[2]
  HR repair efficiency (log10): -0.0664

## O=C1/C(=C2\Nc3ccccc3C2=O)Nc2ccccc21 [Indigotin]
[1]
  NHEJ repair efficiency (log10): 0.00962
[2]
  HR repair efficiency (log10): -0.105

## COc1cc(CCC(C)=O)ccc1O [Zingerone]
[1]
  NHEJ repair efficiency (log10): 0.275
[2]
  HR repair efficiency (log10): 0.257

## COc1cc(O)c(C(C)=O)cc1S(=O)(=O)O [Sodium Paeonol Sulfonate]
[1]
  NHEJ repair efficiency (log10): 0.0246
[2]
  HR repair efficiency (log10): 0.0512

## COc1cc([C@@H]2Oc3c(O)cc([C@H]4Oc5cc(O)cc(O)c5C(=O)[C@@H]4O)cc3[C@H]2CO)ccc1O [Silicristin]
[1]
  NHEJ repair efficiency (log10): -0.0735
[2]
  HR repair efficiency (log10): 0.068

## O=C(O)/C=C/c1ccc(O)c(O)c1 [Caffeic acid]
[1]
  NHEJ repair efficiency (log10): 0.0395
[2]
  HR repair efficiency (log10): 0.0424

## CC1(C)CC[C@]2(C(=O)O[C@@H]3O[C@H](CO)[C@@H](O)[C@H](O)[C@H]3O)CC[C@]3(C)C(=CC[C@@H]4[C@@]5(C)CC[C@H](O[C@@H]6O[C@H](C(=O)O)[C@@H](O)[C@H](O)[C@H]6O[C@@H]6O[C@H](CO)[C@@H](O)[C@H](O)[C@H]6O)C(C)(C)[C@@H]5CC[C@]43C)[C@@H]2C1 [Ginsenoside Ro]
[1]
  NHEJ repair efficiency (log10): 0.13
[2]
  HR repair efficiency (log10): 0.3

## C[C@@H]1CC[C@@]2(OC1)O[C@H]1C[C@H]3[C@@H]4CC=C5C[C@@H](O[C@@H]6O[C@H](CO)[C@@H](O)[C@H](O[C@@H]7O[C@H](CO)[C@@H](O)[C@H](O)[C@H]7O)[C@H]6O[C@@H]6O[C@@H](C)[C@H](O)[C@@H](O)[C@H]6O)CC[C@]5(C)[C@H]4CC[C@]3(C)[C@H]1[C@@H]2C [Gracillin]
[1]
  NHEJ repair efficiency (log10): -0.154
[2]
  HR repair efficiency (log10): -0.0532

## C=C(C)[C@H](CC=C(C)C)Cc1c(O)cc(OC)c2c1O[C@H](c1ccc(O)cc1O)CC2=O [Kurarinone]
[1]
  NHEJ repair efficiency (log10): 0.0108
[2]
  HR repair efficiency (log10): 0.0158

## C[C@@H]1C(=O)O[C@H](C)[C@H]1C[C@@H](O)[C@](C)(O)[C@H]1CC[C@@]2(O)C3=CC(=O)[C@@H]4C[C@@H](O)[C@@H](O)C[C@]4(C)[C@H]3CC[C@]12C [Cyasterone]
[1]
  NHEJ repair efficiency (log10): 0.00995
[2]
  HR repair efficiency (log10): 0.0455

## COc1cc(OC)c2ccc(=O)oc2c1 [5,7-Dimethoxycoumarin]
[1]
  NHEJ repair efficiency (log10): 0.0653
[2]
  HR repair efficiency (log10): 0.0758

## COC(=O)c1c2c(c3ccccc3c1O)OC(C)(C)C=C2 [Rubimaillin]
[1]
  NHEJ repair efficiency (log10): 0.0202
[2]
  HR repair efficiency (log10): -0.0243

## COc1ccc(-c2oc3c(CC=C(C)C)c(O[C@@H]4O[C@H](CO)[C@@H](O)[C@H](O)[C@H]4O)cc(O)c3c(=O)c2O[C@@H]2O[C@@H](C)[C@H](O)[C@@H](O)[C@H]2O[C@@H]2OC[C@@H](O)[C@H](O)[C@H]2O)cc1 [Epimedin B]
[1]
  NHEJ repair efficiency (log10): -0.0634
[2]
  HR repair efficiency (log10): -0.0516

## O=C(O)CC(O)(CC(=O)O)C(=O)O [Citric Acid]
[1]
  NHEJ repair efficiency (log10): -0.0431
[2]
  HR repair efficiency (log10): -0.109

## C[C@@H]1O[C@@H](O[C@H]2[C@H](OC(=O)[C@]34CCC(C)(C)C[C@H]3C3=CC[C@@H]5[C@@]6(C)C[C@H](O)[C@H](O[C@@H]7O[C@H](CO)[C@@H](O)[C@H](O)[C@H]7O)C(CO)(CO)[C@@H]6CC[C@@]5(C)[C@]3(C)C[C@H]4O)OC[C@H](O)[C@@H]2O)[C@H](O)[C@H](O)[C@H]1O[C@@H]1OC[C@@H](O)[C@H](O[C@@H]2OC[C@](O)(CO)[C@H]2O)[C@H]1O [Platycodin D]
[1]
  NHEJ repair efficiency (log10): -0.142
[2]
  HR repair efficiency (log10): -0.287

## COc1cc(C=O)ccc1O [Vanillin]
[1]
  NHEJ repair efficiency (log10): -0.132
[2]
  HR repair efficiency (log10): -0.154

## COc1cc(OC)c(CCC(=O)c2ccc(O)cc2)c(OC)c1
[1]
  NHEJ repair efficiency (log10): -0.0337
[2]
  HR repair efficiency (log10): 0.0988

## C[C@@]12C[C@@]3(O)O[C@@H](O1)[C@]1(COC(=O)c4ccccc4)[C@@H]3C[C@]12O[C@@H]1O[C@H](COC(=O)c2ccccc2)[C@@H](O)[C@H](O)[C@H]1O [Benzoylpaeoniflorin]
[1]
  NHEJ repair efficiency (log10): -0.0544
[2]
  HR repair efficiency (log10): -0.0282

## C[C@@H]1CCCCCCCCCCCCC(=O)C1 [Muscone]
[1]
  NHEJ repair efficiency (log10): 0.1
[2]
  HR repair efficiency (log10): 0.229

## COc1ccc2c(OC)c3ccoc3nc2c1OC [Skimmianine]
[1]
  NHEJ repair efficiency (log10): -0.0606
[2]
  HR repair efficiency (log10): 0.00427

## C/C(=C\C(=O)CC(C)C(=O)O)[C@H]1CC(=O)[C@@]2(C)C3=C(C(=O)C[C@]12C)[C@@]1(C)CC[C@H](O)C(C)(C)[C@@H]1C[C@@H]3O (some centres undefined) [Ganoderenic Acid B]
[1]
  NHEJ repair efficiency (log10): 0.000561
[2]
  HR repair efficiency (log10): 0.021

## Cc1ccc(C(C)C)cc1O [Carvacrol]
[1]
  NHEJ repair efficiency (log10): -0.132
[2]
  HR repair efficiency (log10): -0.173

## C=C(C)[C@@H]1CC[C@]2(C)[C@H](CC=C3[C@@H]4[C@@H](C)[C@H](C)CC[C@]4(C)CC[C@]32C)[C@@]1(C)CCC(=O)O [Roburic acid]
[1]
  NHEJ repair efficiency (log10): 0.15
[2]
  HR repair efficiency (log10): 0.128

## CN[C@@H](C)[C@H]1[C@H](O)C[C@@]2(C)[C@@H]3CC[C@H]4C(C)(C)[C@@H](NC)CC[C@@]45C[C@@]35CC[C@]12C [Cyclovirobuxine D]
[1]
  NHEJ repair efficiency (log10): -0.023
[2]
  HR repair efficiency (log10): 0.0389

## CC1(C)CCC2(CO)C(=C3C=CC4C5(C)CCC(OC6OC(COC7OC(CO)C(O)C(O)C7O)C(OC7OC(CO)C(O)C(O)C7O)C(O)C6O)C(C)(CO)C5CCC4(C)C3(C)CC2O)C1 (centres undefined) [Clinopodiside A]
[1]
  NHEJ repair efficiency (log10): -0.0569
[2]
  HR repair efficiency (log10): 0.0428

## O=C(O)/C=C/c1ccc(O)cc1 [P-Coumaric Acid]
[1]
  NHEJ repair efficiency (log10): 0.1
[2]
  HR repair efficiency (log10): 0.212

## COc1cc2c(cc1O)CC[n+]1cc3c(OC)c(OC)ccc3cc1-2 [Jatrorrhizine]
[1]
  NHEJ repair efficiency (log10): -0.00725
[2]
  HR repair efficiency (log10): 0.0284

## COc1ccc(C=O)c(O)c1 [4-Methoxysalicylaldehyde]
[1]
  NHEJ repair efficiency (log10): 0.00827
[2]
  HR repair efficiency (log10): -0.0885

## C[C@@H]1O[C@@H](O[C@H]2[C@H](OC(=O)[C@]34CCC(C)(C)C[C@H]3C3=CC[C@@H]5[C@@]6(C)C[C@H](O)[C@H](O[C@@H]7O[C@H](CO)[C@@H](O)[C@H](O[C@@H]8O[C@H](CO)[C@@H](O)[C@H](O)[C@H]8O)[C@H]7O)C(CO)(CO)[C@@H]6CC[C@@]5(C)[C@]3(C)C[C@H]4O)OC[C@H](O)[C@@H]2O)[C@H](O)[C@H](O)[C@H]1O[C@@H]1OC[C@@H](O)[C@H](O[C@@H]2OC[C@](O)(CO)[C@H]2O)[C@H]1O [Platycodin D2]
[1]
  NHEJ repair efficiency (log10): -0.00927
[2]
  HR repair efficiency (log10): -0.252

## O[C@@H]1[C@@H](O)[C@@H](OC/C=C/c2ccccc2)O[C@H](CO[C@@H]2OC[C@H](O)[C@H](O)[C@H]2O)[C@H]1O [Rosavin]
[1]
  NHEJ repair efficiency (log10): 0.0495
[2]
  HR repair efficiency (log10): 0.148

## COc1c(O)cc2c(c1O)[C@@H]1O[C@H](CO)[C@@H](O)[C@H](O)[C@H]1OC2=O [Bergenin]
[1]
  NHEJ repair efficiency (log10): 0.0025
[2]
  HR repair efficiency (log10): -0.0334

## C=C[C@H]1[C@H](O[C@@H]2O[C@H](CO)[C@@H](O)[C@H](O)[C@H]2O)OC=C2C(=O)OCC[C@]21O [Swertiamarin]
[1]
  NHEJ repair efficiency (log10): -0.0365
[2]
  HR repair efficiency (log10): -0.0353

## CC(C)=CCC[C@](C)(O[C@@H]1O[C@H](CO[C@@H]2O[C@H](CO)[C@@H](O)[C@H](O)[C@H]2O)[C@@H](O)[C@H](O)[C@H]1O)[C@H]1CC[C@]2(C)[C@@H]1[C@H](O)C[C@@H]1[C@@]3(C)CC[C@H](O[C@@H]4O[C@H](CO)[C@@H](O)[C@H](O)[C@H]4O)C(C)(C)[C@@H]3CC[C@]12C [Gypenoside Xvii]
[1]
  NHEJ repair efficiency (log10): 0.0522
[2]
  HR repair efficiency (log10): 0.00706

## O=Cc1ccc(O[C@@H]2O[C@H](CO)[C@@H](O)[C@@H](O)[C@H]2O)cc1 [Helicide]
[1]
  NHEJ repair efficiency (log10): 0.119 ± 0.097
[2]
  HR repair efficiency (log10): 0.0668 ± 0.075

## C/C=C(/C)C(=O)OC(C)(C)[C@@H]1Cc2c(ccc3ccc(=O)oc23)O1 [Columbianadin]
[1]
  NHEJ repair efficiency (log10): -0.0553
[2]
  HR repair efficiency (log10): -0.0376

## C[C@H]1O[C@@H](O[C@H]2CC[C@@]3(C)[C@@H](CC[C@]4(C)[C@@H]3C=C[C@]35OC[C@@]6(CCC(C)(C)C[C@H]63)[C@@H](O)C[C@]54C)[C@]2(C)CO)[C@H](O)[C@@H](O[C@@H]2O[C@H](CO)[C@@H](O)[C@H](O)[C@H]2O)[C@H]1O [Saikosaponin a]
[1]
  NHEJ repair efficiency (log10): -0.305
[2]
  HR repair efficiency (log10): -0.315

## C[C@H](CCC(=O)O)[C@H]1CC[C@H]2[C@@H]3[C@H](O)C[C@@H]4C[C@H](O)CC[C@]4(C)[C@H]3CC[C@]12C [Chenodeoxycholic Acid]
[1]
  NHEJ repair efficiency (log10): -0.124
[2]
  HR repair efficiency (log10): 0.00712

## C[C@H](CC(=O)C[C@@H](C)[C@H]1C[C@H](O)[C@@]2(C)C3=C(C(=O)C[C@]12C)[C@@]1(C)CCC(=O)C(C)(C)[C@@H]1C[C@@H]3O)C(=O)O [Ganoderic Acid A]
[1]
  NHEJ repair efficiency (log10): 0.0922
[2]
  HR repair efficiency (log10): 0.159

## O=c1c(O)cc([C@H]2Oc3cc(O)cc(O)c3C[C@H]2O)cc2c([C@H]3Oc4cc(O)cc(O)c4C[C@H]3O)cc(O)c(O)c12 [Theaflavin]
[1]
  NHEJ repair efficiency (log10): 0.0294
[2]
  HR repair efficiency (log10): 0.0415

## OC[C@H]1NC[C@H](O)[C@@H](O)[C@@H]1O [1-Deoxynojirimycin]
[1]
  NHEJ repair efficiency (log10): 0.0355
[2]
  HR repair efficiency (log10): 0.0442

## OCC1=C[C@@H](O)[C@]2(O[C@@H]3O[C@H](CO)[C@@H](O)[C@H](O)[C@H]3O[C@@H]3O[C@H](CO)[C@@H](O)[C@H](O)[C@H]3O)C=CO[C@@H](O[C@@H]3O[C@H](CO)[C@@H](O)[C@H](O)[C@H]3O)[C@H]12 [Rehmannioside D]
[1]
  NHEJ repair efficiency (log10): -0.165
[2]
  HR repair efficiency (log10): -0.0162

## O=C(/C=C/c1ccc(O)c(O)c1)O[C@H]1[C@H](O)C[C@](O)(C(=O)O)C[C@H]1O [Cryptochlorogenic Acid]
[1]
  NHEJ repair efficiency (log10): 0.102
[2]
  HR repair efficiency (log10): 0.168

## O=C(OCC1=C[C@@H](O)[C@@H]2C=CO[C@@H](O[C@@H]3O[C@H](CO)[C@@H](O)[C@H](O)[C@H]3O)[C@H]12)c1ccc(O)cc1 [Agnuside]
[1]
  NHEJ repair efficiency (log10): -0.062
[2]
  HR repair efficiency (log10): 0.106

## O=c1cc(-c2ccc(O)c(-c3c(O)cc(O)c4c(=O)cc(-c5ccc(O)cc5)oc34)c2)oc2cc(O)cc(O)c12 [Amentoflavone]
[1]
  NHEJ repair efficiency (log10): 0.0928
[2]
  HR repair efficiency (log10): 0.0831

## COc1cc(C(=O)O)cc(OC)c1O [Syringic acid]
[1]
  NHEJ repair efficiency (log10): -0.0271
[2]
  HR repair efficiency (log10): -0.177

## COc1cc2ccc(=O)oc2c(O[C@@H]2O[C@H](CO)[C@@H](O)[C@H](O)[C@H]2O)c1O [Fraxin;Fraxoside; Paviin]
[1]
  NHEJ repair efficiency (log10): 0.0655
[2]
  HR repair efficiency (log10): 0.0876
